ROS inducer: inducers of reactive oxygen species in cancer cells; 46,000 compounds, 2% hits; AID 624156; U2OS ROS induction, H2DCF-DA fluorescence; ROS induction (% of piperlongumine), % at 10 µM; in the data active = ROS induction above about 79%, passing the limit was not always enough
Numbers stand for hits; . = inactive. The full list was thinned out, with hits kept by preference.

SMILES | ROS inducer
COc1ccc(S(=O)(=O)Nc2cccc3c2O[C@H](CN(C)Cc2ccc(-c4ccccc4)cc2)[C@H](C)CN([C@H](C)CO)C3=O)cc1 | 96
Cn1c(SCC(=O)c2cccc([N+](=O)[O-])c2)nnc1-c1ccco1 | .
C[C@@H]1CCCCO[C@H](CN(C)C(=O)Cc2ccccc2)[C@@H](C)CN([C@H](C)CO)C(=O)c2cc(NC(=O)C3CCCCC3)ccc2O1 | .
COc1ccc(CN(C)C[C@@H]2Oc3ccc(NC(=O)Cn4cnnn4)cc3C(=O)N([C@H](C)CO)C[C@@H]2C)cc1 | .
Cc1ccc(S(=O)(=O)Nc2ccc3c(c2)CC(=O)N([C@H](C)CO)C[C@@H](C)[C@@H](CN(C)Cc2ccc(C(=O)O)cc2)O3)cc1 | .
C=CCN1C(=O)[C@]2(O[C@H](CCn3cc([C@H](O)c4ccccc4)nn3)[C@@H]([Si](C)(C)c3ccc(OC)cc3)[C@@H]2C)c2ccccc21 | .
O=S1(=O)CC(O)C(S(=O)(=O)c2ccc(Cl)cc2)C1 (centres undefined) | .
C=CCN1C(=O)[C@@]2(O[C@@H](CCn3cc(CCO)nn3)[C@H]([Si](C)(C)c3ccc(OC)cc3)[C@H]2C)c2ccccc21 | .
COc1ccc(S(=O)(=O)Nc2cccc3c2O[C@@H](CN(C)Cc2ccc(Oc4ccccc4)cc2)[C@H](C)CN([C@H](C)CO)C3=O)cc1 | .
Cc1ccc(S(=O)(=O)Nc2cccc3c2O[C@H](CN(C)Cc2ccc(Oc4ccccc4)cc2)[C@H](C)CN([C@H](C)CO)C3=O)cc1 | 125
CC(C)CC1NC(=O)C(CC(C)C)N(O[C@@H]2O[C@H](COC(=O)CCC(=O)O)[C@@H](O)[C@H](O)[C@H]2O)C1=O (some centres undefined) | .
CCOC(=O)c1cc(-c2csc(Nc3ccccc3Cl)n2)on1 | .
[N-]=[N+]=Nc1ccccc1C[C@]1(C(=O)NCCN2CCOCC2)N=C(c2ccc(OCCCO)cc2)O[C@H]1c1ccccc1N=[N+]=[N-] | .
Cc1noc(C)c1S(=O)(=O)Nc1cccc2c1O[C@@H](CN(C)Cc1ccc(-c3ccccc3)cc1)[C@@H](C)CN([C@@H](C)CO)C2=O | .
COc1ccc(C(=O)CSc2nc(C)cc(=O)[nH]2)cc1[N+](=O)[O-] | .
Cn1c(=O)[nH]c2ncn(C)c2c1=O | .
Cc1noc(C)c1S(=O)(=O)Nc1cccc2c1O[C@@H](CN(C)Cc1ccc(Oc3ccccc3)cc1)[C@@H](C)CN([C@H](C)CO)C2=O | .
C[C@@H]1CN([C@@H](C)CO)C(=O)c2cc(NC(=O)Cc3cn(C)c4ccccc34)ccc2O[C@@H]1CN(C)Cc1ccc2c(c1)OCO2 | .
C[C@H]1CN([C@@H](C)CO)C(=O)c2cccc(NS(=O)(=O)c3cccs3)c2O[C@H]1CN(C)Cc1ccccc1 | .
C[C@H]1CN([C@@H](C)CO)C(=O)CCCn2nncc2CO[C@@H]1CN(C)C(=O)Nc1ccnc(N2CCOCC2)c1 | .
Cc1ccc(S(=O)(=O)Nc2cccc3c2O[C@H](CN(C)Cc2ccc(Oc4ccccc4)cc2)[C@@H](C)CN([C@@H](C)CO)C3=O)cc1 | .
C[C@H]1CN([C@@H](C)CO)C(=O)c2cccc(NS(=O)(=O)c3ccc(F)cc3)c2O[C@@H]1CN(C)Cc1ccc(Oc2ccccc2)cc1 | 104
COc1ccc(NC(=O)Nc2ccc3c(c2)C(=O)N([C@@H](C)CO)C[C@@H](C)[C@H](CN(C)C(=O)Nc2ccc(F)cc2)O3)cc1 | .
COc1ccc(S(=O)(=O)Nc2cccc3c2O[C@H](CN(C)Cc2ccc(Cl)c(Cl)c2)[C@H](C)CN([C@@H](C)CO)C3=O)cc1 | 84
CC1(C)Cc2nc3sc4c(SCC(=O)NCc5ccccc5)ncnc4c3cc2CO1 | .
SMILES | ROS inducer
COc1ccc(S(=O)(=O)N(C)C[C@H]2Oc3ccc(NS(=O)(=O)c4ccccc4)cc3C(=O)N([C@H](C)CO)C[C@@H]2C)cc1 | .
COc1ccc(S(=O)(=O)Nc2cccc3c2O[C@@H](CN(C)Cc2ccc(-c4ccccc4)cc2)[C@@H](C)CN([C@@H](C)CO)C3=O)cc1 | .
COc1ccc(S(=O)(=O)Nc2cccc3c2O[C@H](CN(C)Cc2ccc(Oc4ccccc4)cc2)[C@H](C)CN([C@@H](C)CO)C3=O)cc1 | 110
C[C@@H]1CCCCO[C@@H](CN(C)Cc2ccncc2)[C@@H](C)CN([C@H](C)CO)C(=O)c2cc(NC(=O)C3CCCCC3)ccc2O1 | .
COc1ccc(S(=O)(=O)Nc2cccc3c2O[C@H](CN(C)Cc2ccc(Oc4ccccc4)cc2)[C@@H](C)CN([C@@H](C)CO)C3=O)cc1 | .
C[C@H](CO)N1C[C@H](C)[C@H](CN(C)Cc2ccc(Oc3ccccc3)cc2)Oc2c(NS(=O)(=O)c3ccc(F)cc3)cccc2C1=O | .
C[C@H](CO)N1C[C@H](C)[C@@H](CN(C)Cc2ccc(-c3ccccc3)cc2)Oc2c(NS(=O)(=O)c3cccs3)cccc2C1=O | 89
COc1ccc(S(=O)(=O)Nc2cccc3c2O[C@H](CN(C)Cc2ccc(Cl)c(Cl)c2)[C@@H](C)CN([C@H](C)CO)C3=O)cc1 | .
CC(C)OC(=O)N(C)c1ccc(C(O)(C(F)(F)F)C(F)(F)F)cc1 | .
C=CCN1C(=O)[C@]2(O[C@H](CCn3cc(CCO)nn3)[C@@H]([Si](C)(C)c3ccc(OC)cc3)[C@@H]2C)c2cc(N3C(=O)c4cccc5cccc3c45)ccc21 | 97
C=CCN1C(=O)[C@@]2(O[C@@H](CCn3cc(CCO)nn3)[C@H]([Si](C)(C)c3ccc(OC)cc3)[C@H]2C)c2cc(N3C(=O)c4cccc5cccc3c45)ccc21 | 90
COc1ccc(S(=O)(=O)Nc2cccc3c2O[C@@H](CN(C)Cc2ccc(-c4ccccc4)cc2)[C@H](C)CN([C@@H](C)CO)C3=O)cc1 | .
C[C@@H]1CCCCO[C@@H](CN(C)C(=O)Nc2ccc(F)cc2)[C@@H](C)CN([C@H](C)CO)C(=O)c2cc(NC(=O)CCC(F)(F)F)ccc2O1 | 140
Cc1ccc(S(=O)(=O)Nc2cccc3c2O[C@@H](CN(C)Cc2ccc(Oc4ccccc4)cc2)[C@@H](C)CN([C@H](C)CO)C3=O)cc1 | .
C[C@@H]1CN([C@@H](C)CO)C(=O)c2cc(NC(=O)CCN3CCOCC3)ccc2O[C@H]1CN(C)C | .
COc1ccc([Si](C)(C)[C@@H]2[C@@H](CCn3cc(CCO)nn3)O[C@]3(C(=O)N(C)c4ccccc43)[C@H]2C)cc1 | .
C[C@@H]1CN([C@@H](C)CO)C(=O)c2cccc(NS(=O)(=O)c3ccc(F)cc3)c2O[C@H]1CN(C)Cc1ccc(Oc2ccccc2)cc1 | .
C[C@@H]1CN([C@@H](C)CO)C(=O)c2cccc(NS(=O)(=O)c3cccs3)c2O[C@@H]1CN(C)Cc1ccc(-c2ccccc2)cc1 | .
COc1cc(NC(=O)COc2ccc([N+](=O)[O-])cc2)ccc1NC(=O)c1ccccc1Cl | .
COc1ccc(S(=O)(=O)Nc2cccc3c2O[C@@H](CN(C)Cc2ccc(Cl)c(Cl)c2)[C@@H](C)CN([C@H](C)CO)C3=O)cc1 | .
Cc1noc(C)c1S(=O)(=O)Nc1cccc2c1O[C@H](CN(C)Cc1ccc(-c3ccccc3)cc1)[C@H](C)CN([C@@H](C)CO)C2=O | 122
C[C@@H]1CN([C@H](C)CO)C(=O)c2cc(NS(C)(=O)=O)ccc2O[C@H]1CN(C)Cc1ccccc1 | .
C[C@@H]1CCCCO[C@H](CN(C)Cc2ccc(C(F)(F)F)cc2)[C@@H](C)CN([C@H](C)CO)C(=O)c2cc(NC(=O)C3CCCCC3)ccc2O1 | 87
